Assay results as given in PubChem BioAssay (EPA / NIEHS).
Calls of active or inactive are those of the source. Rule for the calls: active = hit-call score of the fitted dose curve at least 0.9, where 1 is the maximum; inactive = score below 0.9.

test: CEETOX_H295R_CORTIC: CeeTox H295R High-throughput Steroidogenesis Assay for Corticosterone (CORTIC) (AID 2283437); conditions: actives raise or lower the signal;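 note: corticosterone secreted into medium quantified by mass spectrometry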;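 for AC50: human H295R adrenal cells prestimulated with forskolin before chemical exposure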
Outline: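 Steps: seed H295R, adhere overnight; 10 uM forskolin 48 h; replace with chemical (0.1% DMSO) 48 h; extract medium with MTBE; quantify corticosterone by HPLC-MS/MS; score bidirectionally vs DMSO.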

Structure (SMILES)	AC50	outcome
CCCCCc1ccc(O)cc1	21.9 µM (active)	
Oc1cc2ccccc2cc1O		inactive
Clc1ccc(Nc2nnc(Cc3ccncc3)c3ccccc23)cc1	2.38 µM (active)	
C[C@]12CC[C@@H]3c4ccc(O)cc4CC[C@H]3[C@@H]1C[C@@H](O)[C@@H]2O		inactive
COc1cc([N+](=O)[O-])ccc1N		inactive
c1cc[nH]c1		inactive
COc1cccc(O)c1		inactive
Cc1cccc2c1ccc1ccccc12		inactive
CCCCCC(C)OC(=O)COc1ccc(Cl)c2cccnc12 (configuration not stated)		inactive
O=C(CCCN1CCC(O)(c2ccc(Cl)cc2)CC1)c1ccc(F)cc1		inactive
CC(C)CCOCCC(C)C		inactive
O=C(NCc1ncc(C(F)(F)F)cc1Cl)c1c(Cl)cccc1Cl		inactive
CC(C)(C)c1ccc(O)c(O)c1		inactive
CC(C)(c1ccc(Oc2ccc(N)cc2)cc1)c1ccc(Oc2ccc(N)cc2)cc1	0.229 µM (active)	

test: CEETOX_H295R_CORTISOL: CeeTox H295R High-throughput Steroidogenesis Assay for Cortisol (AID 2283438); conditions: actives raise or lower the signal;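 note: cortisol secreted into medium quantified by LC-MS/MS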
Outline: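 Cortisol measured by HPLC-MS/MS after MTBE extraction of medium from H295R cells exposed 48 h to chemical (0.1% DMSO), following 48 h prestimulation with 10 uM forskolin. Viability assessed by MTT in the same wells.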

Structure (SMILES)	outcome	AC50
CCCCCc1ccc(O)cc1	inactive	
Oc1cc2ccccc2cc1O	inactive	
Clc1ccc(Nc2nnc(Cc3ccncc3)c3ccccc23)cc1		3.2 µM (active)
C[C@]12CC[C@@H]3c4ccc(O)cc4CC[C@H]3[C@@H]1C[C@@H](O)[C@@H]2O	inactive	
COc1cc([N+](=O)[O-])ccc1N	inactive	
c1cc[nH]c1	inactive	
COc1cccc(O)c1	inactive	
Cc1cccc2c1ccc1ccccc12	inactive	
CCCCCC(C)OC(=O)COc1ccc(Cl)c2cccnc12 (configuration not stated)		34.9 µM (active)
O=C(CCCN1CCC(O)(c2ccc(Cl)cc2)CC1)c1ccc(F)cc1	inactive	
CC(C)CCOCCC(C)C	inactive	
O=C(NCc1ncc(C(F)(F)F)cc1Cl)c1c(Cl)cccc1Cl	inactive	
CC(C)(C)c1ccc(O)c(O)c1		50 µM (active)
CC(C)(c1ccc(Oc2ccc(N)cc2)cc1)c1ccc(Oc2ccc(N)cc2)cc1		0.401 µM (active)

test: CEETOX_H295R_DOC: CeeTox H295R High-throughput Steroidogenesis Assay for DOC (AID 2283439); conditions: actives raise or lower the signal
Outline: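 11-Deoxycorticosterone quantified in medium by MTBE extraction and HPLC-MS/MS after 48 h chemical exposure (0.1% DMSO) of forskolin-primed (10 uM, 48 h) H295R cells. Same-well MTT viability; data fitted bidirectionally against DMSO.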

Structure (SMILES)	outcome	AC50
CCCCCc1ccc(O)cc1	inactive	
Oc1cc2ccccc2cc1O	inactive	
Clc1ccc(Nc2nnc(Cc3ccncc3)c3ccccc23)cc1	inactive	
C[C@]12CC[C@@H]3c4ccc(O)cc4CC[C@H]3[C@@H]1C[C@@H](O)[C@@H]2O		25.8 µM (active)
COc1cc([N+](=O)[O-])ccc1N		23.8 µM (active)
c1cc[nH]c1	inactive	
COc1cccc(O)c1	inactive	
Cc1cccc2c1ccc1ccccc12	inactive	
CCCCCC(C)OC(=O)COc1ccc(Cl)c2cccnc12 (configuration not stated)	inactive	
O=C(CCCN1CCC(O)(c2ccc(Cl)cc2)CC1)c1ccc(F)cc1	inactive	
CC(C)CCOCCC(C)C	inactive	
O=C(NCc1ncc(C(F)(F)F)cc1Cl)c1c(Cl)cccc1Cl	inactive	
CC(C)(C)c1ccc(O)c(O)c1	inactive	
CC(C)(c1ccc(Oc2ccc(N)cc2)cc1)c1ccc(Oc2ccc(N)cc2)cc1		0.2 µM (active)
